Measured values from PubChem BioAssay (NCI).
The panel holds about 83,000 compounds, 20% with a hit somewhere; the sample as a whole holds those more often.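 Cell lines were cultured in 96-well plates, exposed to a single compound concentration, and assessed for percent growth 48 hours later.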 Unmarked numbers belong to inactive results. Active and inactive are the calls of the source.

System: UO-31 renal
Test: NCI-60 one-dose screen, 48 h (100 = growth as untreated, 0 = no growth, -100 = all killed)
Conditions: 10 µM unless noted
Experimental: Growth inhibition of the UO-31 human tumor cell line is measured as a screen for anti-cancer activity. Cells are grown in 96 well plates and exposed to the test compound for 48 hours. Compounds are tested at a single concentration, which is 10^-5 M for most compounds. The reported endpoint is percent growth (GI% or GIPRCNT), where numbers from 0 - 100% represent growth inhibition, and numbers from -100% - 0 represent cell death. For example, a value of 40 represents 60% growth inhibition. A value of 0 means no net growth occurred over the course of the experiment. A value of -40 indicates 40% of cells at the beginning of the experiment died by the end of the experiment. A value of -100 means all cells are dead at the end of the experiment.
NCI-60 Human Tumor Cell Lines Screen was performed using the standard one-dose NCI protocol, which is described in more detail at https://dtp.cancer.gov/discovery_development/nci-60/default.htm.
Compounds with GIPRCNT values below 10 were considered active. Activity score was based on GIPRCNT using the following formula: […]
Score is 0 for GIPRCNT values of 100 or above, 50 for GIPRCNT values of 0, and 100 for GIPRCNT values of -100.

Compound	growth
CCOC(=O)c1c[nH]n2c(=S)ncnc12	84.8%
N#Cc1c(N2CCOCC2)nc(=S)[nH]c1-c1ccco1	66%
O=C(CCCCCCSc1nc(-c2ccc(Cl)cc2)cc(-c2ccc(Cl)cc2)n1)NO	8.29% (active)
O=C1NC(=O)c2cc([N+](=O)[O-])cc3cccc1c23	66.4%
c1ccc(-c2nnc(-c3c[nH]c4ncccc34)s2)cc1	51.6%
c1ccc(-c2nc(N3CCCNCC3)c3nc(-c4ccccc4)oc3n2)cc1	51.1%
O=C(Nc1cccnc1)c1ccc2ccc3ccc(C(=O)Nc4cccnc4)nc3c2n1	36.3%
C[n+]1c2ccccc2nc2c(N)cc(N)cc21	78.3%
Cc1cnc(N)nc1OCC(C)(C)CNC(=O)c1cccc(-c2ccc(S(=O)(=O)Nc3ccc4c(c3)N(C(=O)C3CC3)CCC4)cc2)c1	62%
COc1ccc2c(c1)c(-c1noc(C(=O)c3cn(C)c4ncc(Br)cc34)n1)cn2C	70.5%
O=C1COCCN1c1ccc(NCc2cn(Cc3cccc4ccccc34)c3ccccc23)cc1	58%
Cc1cc(C)c(O)c(CNCCCCCCNCc2cc(C)cc(C)c2O)c1	-60.3% (active)
CSc1nc(N)c(N=Nc2ccc(S(=O)(=O)Nc3nnc(C)s3)cc2)c(=O)[nH]1	76.9%
Cc1cc[n+](CCCCCCCCCC[n+]2ccc(C)cc2)cc1	99.8%
COC(=O)c1cc2c(=O)[nH]cc3c2c(n1)CCC3	75.4%
COc1ccc(OC)c(NC=O)c1	92%
Cc1cccc(/C=C2\N=C(c3ccccc3)N(c3ccc(S(N)(=O)=O)cc3)C2=O)c1	99.9%
Ic1ccc2[nH]cc(SSc3c[nH]c4ccc(I)cc34)c2c1	36.6%
CC1(C)CC[C@]2(C(N)=O)CC[C@]3(C)C(=CC[C@@H]4[C@@]5(C)C/C(=C/c6ccncc6)C(=O)C(C)(C)[C@@H]5CC[C@]43C)[C@@H]2C1	-98.1% [100 µM] (active)
CCN(CCNc1ccc(C)c2sc3cc(Cl)ccc3c(=O)c12)CC(C)O (stereo not given)	-61.8% (active)

Compound	growth
C[C@]12CCc3c(ccc4cc(O)ccc34)[C@@H]1CC[C@H]2O	87.2%
c1coc2occoc=2o1	92.5%
COc1ccc(CC(C#N)c2ccc(Cl)cc2)cc1 (stereo not given)	102%
O=C(NCc1ccccc1)C(Cl)Cl	91.5%
Cc1ccc(-c2cc(O)c(-c3ccc(C)cc3C)cc2O)c(C)c1	64.5%
CN(C)Cc1ccc[nH]1	88.9%
C#CCOc1ccc(C2=NN(CC3CC3)C3N=C(Cl)c4ncn(CC5CC5)c4N23)cc1OCC#C (stereo not given)	46.9%
O=C1/C(=C\c2cccn2Cc2ccccc2)c2ccccc2N1c1c(Cl)cccc1Cl	50.2%
O=C(NCCCCCCCNC(=O)OCc1ccc2c(Cl)cc(Cl)c(O)c2n1)OCc1ccc2c(Cl)cc(Cl)c(O)c2n1	-100% (active)
O=C1CC(c2ccccc2)Cc2nc3ccc(Cl)cc3cc21 (stereo not given)	35%
CCOC(=O)n1cc(C2=C(c3ccc(OC)c(OC)c3)COC2=O)c2ccccc21	26.5%
CC[C@]1(O)CC2CN(CCc3c([nH]c4ccccc34)[C@@](C(=O)OC)(c3cc4c(cc3OC)N(C=O)[C@H]3[C@@](O)(C(=O)OC)[C@H](OC(C)=O)[C@]5(CC)C=CCN6CC[C@]43[C@@H]65)C2)C1 (stereo not given in full)	56.3%
O=C(N=c1n(-c2ccccc2)nc2n1CCN2C1=NCCN1)c1ccc(Cl)cc1	57.9%
COc1ccc(C2CC(c3cc(OC)c(OC)c(OC)c3)=NN2C(C)=O)cc1OCC(=O)Nc1nc2ccc(C(F)(F)F)cc2s1 (stereo not given)	39.5%
O=C1CC(c2ccccc2)Cc2nc3ccc(Br)cc3cc21 (stereo not given)	41.4%
CCCCN(CC)CC(CC)Nc1cc(OC)cc2cccnc12 (stereo not given)	102%
O=S(=O)(c1ccc(N/N=C\c2ccccc2Cl)cc1)c1ccc(N/N=C/c2ccccc2Cl)cc1	63.7%
COc1ccc(/C=C/C(=C/c2c(O)[nH]c3cc(Br)ccc23)N=O)cc1	88.5%
Nc1cc(Cl)cc2cccnc12	67.9%
CCCCOC(=O)c1c(C)[nH]c(/C=C2\N=C(c3ccc[nH]3)C=C2OC)c1C	-72.2% (active)
